Measured values: PubChem BioAssay (NCATS)
Values joined by “and” are separate entries in the source; they are usually repeats but may differ in a detail not shown here. Equal values may be shown once. Records with an inconclusive call do not appear. Active and inactive are the calls of the source. Unless noted, calls come from the whole dose curve; as a rule, active = well fitted curve in the direction sought with a large enough effect; inconclusive = small, poorly fitted or top-dose-only effect, or another doubt; inactive = no such curve, though single readings can be large; an effect the other way counts as inactive or inconclusive.

Key:
[1] = Cell Viability - LYMP2-001 (AID 921);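 note: series mostly up to about 92 µM; 0% = DMSO only and full inhibition = tetraoctylammonium bromide control wells; nearly all actives have a fitted effect of over 70% in size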
Summary of the method: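 Human lymphoblastoid cells (Coriell), 2500 per well, were preincubated 5 hr at 37 C, then exposed to compounds in complete medium for 24 hr at 37 C. Cellular ATP was read by CellTiter-Glo luminescence; AC50 from Hill fits of concentration-response data.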

[2] = MultiTox-Fluor Cytotoxicity Assay - LYMP1-001 - Dead Cells (AID 946);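 note: 0% = DMSO and 100% = tetraoctylammonium bromide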
Summary of the method: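 AC50 from Hill fit of concentration-response; data normalized to DMSO (basal) and 15 uM tetraoctylammonium bromide (100%). LYMP1-001 lymphoblastoid cells, 2500/well, 16 hr compound at 37 C; dead-cell protease fluorescence, Ex/Em 485/520.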

[3] = MultiTox-Fluor Cytotoxicity Assay - LYMP1-001 - Live Cells (AID 947);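 note: 0% = DMSO only and full inhibition = tetraoctylammonium bromide control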
[4] = Cell Viability - LYMP1-002 - Assay at 16 hr (AID 948);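 note: 0% = DMSO alone and full effect = 92 µM tetraoctylammonium bromide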
Summary of the method: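 Human lymphoblastoid cells (LYMP1-002), 2500/well, were preincubated 5 hr at 37 C, then exposed to compounds for 16 hr at 37 C in complete medium. Cellular ATP was read by CellTiter-Glo luminescence after 30 min at room temperature; AC50 from Hill fits.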

[5] = MultiTox-Fluor Cytotoxicity Assay - LYMP1-002 - Live Cells (AID 955); note: % is set by controls: 0 for no effect and ±100 for the full control effect
Summary of the method: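 LYMP1-002 lymphoblastoid cells; 2500 cells/well; 16 hr compound exposure, 37 C; MultiTox-Fluor reagent 60 min RT; live-cell fluorescence Ex/Em=405/510; qHTS concentration-response, Hill-equation AC50; tetraoctylammonium bromide positive control.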

[6] = MultiTox-Fluor Cytotoxicity Assay - LYMP1-002 - Dead Cells (AID 960);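 note: 0% = DMSO and 100% = tetraoctylammonium bromide; nearly all actives have a fitted effect of over 60% in size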
Summary of the method: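 Readout: fluorescence at 485/520 from cell-impermeant bis-AAF-R110 cleaved by proteases leaking from damaged cells. LYMP1-002 lymphoblastoid line, 16 hr compound treatment at 37 C, concentration-response in qHTS format; Hill-equation AC50 values.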

[7] = MultiTox-Fluor Cytotoxicity Assay - LYMP1-003 - Dead Cells (AID 961);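 note: 0% = DMSO and 100% = tetraoctylammonium bromide; nearly all actives have a fitted effect of over 70% in size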
Summary of the method: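 Human lymphoblastoid LYMP1-003 cells (2500/well) were treated with compounds for 16 hr at 37 C in complete medium. Dead-cell protease release was read by bis-AAF-R110 fluorescence (Ex/Em 485/520). AC50 came from Hill fits, normalized to DMSO and 15 uM tetraoctylammonium bromide.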

[8] = MultiTox-Fluor Cytotoxicity Assay - LYMP1-003 - Live Cells (AID 962);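 note: 0% = DMSO only and full loss = 92 µM tetraoctylammonium bromide; cytotoxic hits lower the live-cell protease signal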
Summary of the method: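 Readout: live-cell fluorescence (Ex/Em=405/510) from GF-AFC cleavage after 60 min MultiTox-Fluor reagent at room temperature. Lymphoblastoid LYMP1-003 cells, 16 hr compound treatment, 37 C. Concentration-response fitted to standard Hill equation for AC50.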

[9] = Cell Viability - LYMP1-003 - Assay at 24 hr (AID 963);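 note: plate controls were DMSO only for no effect and tetraoctylammonium bromide positive control for full effect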
Summary of the method: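 CellTiter-Glo luminescence (intracellular ATP) read after 24 hr, 37 C compound exposure of 2500 LYMP1-003 human lymphoblastoid cells/well in complete medium; qHTS concentration series; AC50 via standard Hill equation.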

[10] = Cell Viability - LYMP1-003 - Assay at 40 hr (AID 964); note: series mostly up to about 92 µM; % is set by controls: 0 for no effect and ±100 for the full control effect; nearly all actives have a fitted effect of over 60% in size
Summary of the method: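 LYMP1-003 lymphoblastoid cells, 2500/well; 5 hr preincubation, 40 hr compound exposure, 37 C; CellTiter-Glo 30 min RT; luminescence; Hill-fit AC50. Positive control tetraoctylammonium bromide.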

[11] = Cell Viability - LYMP2-004 (AID 966);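 note: plate controls were DMSO only for no effect and tetraoctylammonium bromide control for full effect; nearly all actives have a fitted effect of over 65% in size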
Summary of the method: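 Luminescent ATP read-out (CellTiter-Glo, 30 min RT) after 24 hr compound exposure at 37 C; 2500 lymphoblastoid cells/well, complete medium. Decrease in ATP = cytotoxicity; AC50 from standard Hill model.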

[12] = Cell Viability - LYMP2-005 (AID 967);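 note: series mostly up to about 92 µM; plate controls were DMSO only for no effect and 92 µM tetraoctylammonium bromide control for full effect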
Summary of the method: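 CellTiter-Glo luminescence (cellular ATP) read-out; LYMP2-005 lymphoblastoid cells, 2500/well, 5 h pre-incubation, then 24 h compound exposure at 37 C in complete medium. Tetraoctylammonium bromide positive control; AC50 by standard Hill fit.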

[13] = Cell Viability - LYMP2-009 (AID 968);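 note: series mostly up to about 92 µM; 0% = DMSO alone and the full-kill end = tetraoctylammonium bromide at 92 µM; nearly all actives have a fitted effect of over 55% in size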
[14] = Cell Viability - LYMP2-011 (AID 969);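 note: 0% = DMSO only and full inhibition = 92 µM tetraoctylammonium bromide; nearly all actives have a fitted effect of over 60% in size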
Summary of the method: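 Luminescent ATP read-out (CellTiter-Glo, 30 min RT) after 24 hr compound exposure at 37 C in human lymphoblastoid cells, 2500 cells/well. Decreasing ATP indicates cytotoxicity; AC50 from standard Hill fit.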

[15] = Cell Viability - LYMP2-013 (AID 970);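 note: series mostly up to about 92 µM; 0% = DMSO only and full inhibition = tetraoctylammonium bromide control; nearly all actives have a fitted effect of over 55% in size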
Summary of the method: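 CellTiter-Glo luminescence (cellular ATP) read after 30 min at RT. Cells: human lymphoblastoid line, 2500/well, 24 hr compound exposure at 37 C. Tetraoctylammonium bromide positive control; AC50 via standard Hill fit of qHTS titrations.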

[16] = Cell Viability - LYMP2-015 (AID 971);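 note: 0% = DMSO only and full effect = 92 µM tetraoctylammonium bromide; nearly all actives have a fitted effect of over 55% in size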
Summary of the method: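 qHTS cytotoxicity: 2500 cells/well, 5 hr 37 C, compound 24 hr 37 C, CellTiter-Glo 30 min RT, luminescence. Loss of ATP = toxicity; AC50 via standard Hill fit.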

[17] = Cell Viability - LYMP2-017 (AID 972); note: series mostly up to about 92 µM; % is set by controls: 0 for no effect and ±100 for the full control effect; nearly all actives have a fitted effect of over 55% in size
Summary of the method: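 Luminescent ATP read-out (CellTiter-Glo, 30 min RT) reports viable cell number. Cells: human lymphoblastoid line, 2500 per well, 5 hr preincubation, 24 hr compound exposure at 37 C. AC50 is derived from qHTS concentration-response data using the standard Hill model.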

[18] = qHTS assay for small molecule agonists of the antioxidant response element (ARE) signaling pathway measured by Nrf2-dependant transcriptional activity - cell viability counter screen (AID 720653; active = well fitted curve in the direction sought with a large enough effect in the repeat runs; an effect the other way counts as inactive or inconclusive; note: % is set by controls: 0 for no effect and ±100 for the full control effect); conditions: ARE-bla HepG2 viability, CellTiter-Glo ATP luminescence, 16 h; active compounds read low
Summary of the method: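 ARE-bla HepG2 cells treated with compounds for 16 h at 37C; this counter screen measures viability as intracellular ATP by CellTiter-Glo luminescence after 30 min at room temperature.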

[19] = qHTS assay for cell viability of HEK293 cells (AID 743288); conditions: ATP luminescence (CellTiter-Glo), 18 h, active compounds read low; note: % is set by controls: 0 for no effect and ±100 for the full control effect; nearly all actives have a fitted effect of over 50% in size
Summary of the method: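 After 18 h compound exposure at 37 C, parental HEK293 cells (2,000/well) are lysed with CellTiter-Glo and luminescence is read following 30 min at room temperature.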

[20] = qHTS assay for cell viability of the p53RE-bla HCT-116 cell line (AID 743292)
Summary of the method: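 CellSensor p53RE-bla HCT-116 cells (4,000/well) pre-incubated 5 h at 37 C, then exposed to compounds in DMSO for 16 h at 37 C. Viability read as ATP content by CellTiter-Glo luminescence after 30 min at room temperature.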

Measured: max response

Cc1occc(=O)c1O
inactive: [1] | [2] | [3] | [4] | [5] | [6] | [7] | [8] | [9] | [10] | [11] | [12] | [13] | [14] | [15] | [16] | [17] | [18] 5.21% | [19] 0.312% | [20]

CC1=CC(=O)CC(C)(C)C1(O)/C=C/C(C)=C\C(=O)O (stereo not given)
inactive: [1] | [2] | [3] | [4] | [5] | [6] | [7] | [8] | [9] | [10] | [11] | [12] | [13] | [14] | [15] | [16] | [17] | [18] 6.26% | [19] 11% | [20]

COS(C)(=O)=O
inactive: [1] | [2] | [3] | [4] | [5] | [6] | [7] | [8] | [9] | [10] | [11] | [12] | [13] | [14] | [15] | [16] | [17] | [18] -2.28% | [19] 1.66% | [20]

C=C(C)[C@H]1CC=C(C)C(=O)C1
inactive: [1] | [2] | [3] | [4] | [5] | [6] | [7] | [8] | [9] | [10] | [11] | [12] | [13] | [14] | [15] | [16] | [17] | [18] -9.52% and 8.39% | [19] -10.1% and -1.01% | [20]

C=CC(C)(O)CCC=C(C)C (stereo not given)
inactive: [1] | [2] | [3] | [4] | [5] | [6] | [7] | [8] | [9] | [10] | [11] | [12] | [13] | [14] | [15] | [16] | [17] | [18] 12.9% and 1.07% | [19] 5.28% and -11.2% | [20]
